According to ChEMBL document CHEMBL3433997, “St. Jude Leishmania screening dataset” (2016):
Several values for one entry are separate records, joined by “and”; a condition that tells them apart may be missing. Equal entries are not always repeated.

Target: Hexose transporter 1 (Plasmodium falciparum) (UniProt O97467)
Assay: ST_JUDE_LEISH: Cytotoxicity at 2uM final concentration against transgenic Leishmania Mexicana promastigotes LmPfHT that are glucose transport deficient and complemented with the Plasmodium falciparum hexose transporter. Activity is measured by DNA content using SYBR green in vitro
Format: functional

SMILES	inhibition
O=S(=O)(NCCN1CCCC1)c1ccc(-c2ccc(CNCc3ccsc3)cc2)cc1	6.54%
CCN1CCc2nc3ccccc3c(C(=O)Nc3ccc(C#N)cc3)c2C1	3.74%
O=C(Nc1cccc(CN2CCN(C(=O)c3ccccc3)CC2)c1)c1cccs1	2.87%
CN(C)CCOc1ccc2c(=O)cc(CCc3cccc(F)c3F)n(CC(=O)N(C)Cc3ccc(-c4ccc(C(F)(F)F)cc4)cc3)c2c1	-0.55%
CCNc1cc(C(=O)N[C@@H](Cc2ccccc2)[C@H](O)CNC2(Cc3cccc(Cl)c3)CCC2)cc(N2CCCCS2(=O)=O)c1	0.65%
COc1ccccc1CNc1ccnc(NCCc2cccc(C(F)(F)F)c2)n1	8.92%
FC(F)(F)c1ccc2[nH]c(-c3ccc(-c4ccc(CNCCc5ccncc5)cc4)cc3)nc2c1	-3.26%
CC(C)C[C@@H](/C=N/NC(N)=O)NC(=O)[C@H](CC(C)C)NC(=O)[C@H](CC(C)C)NC(=O)OCc1ccccc1	6.9%
NC1CCN(CCc2ccc(NS(=O)(=O)c3ccc(-c4ccccc4)cc3)cc2)CC1	-0.24%
Cc1ccc(Cl)cc1NC(=O)c1c(-c2ccccc2Cl)noc1C	-1.54%
O=C(Nc1ccccc1)c1nn(CCCN2CCC(N3CCCC3)CC2)cc1-c1ccc(Cl)c(Cl)c1	0.39%
c1ccc2[nH]c(-c3ccc(-c4ccc(CNCCc5ccncc5)cc4)s3)nc2c1	5.02%
CN(C)C(=O)c1ccc(CN(Cc2ccc3c(c2)OCCO3)Cc2ccc3c(c2)OCO3)cc1	3.62%
COc1cc(NC(=O)N2CCc3cc(OC)c(OCCN4CCCCC4)cc32)cc(C(F)(F)F)c1	12.7%
Cc1cccc(CNc2ncc(C)c(NCCC(=O)Nc3ccccc3)n2)c1	12.7%
CCc1ccc(-c2nc3cc(NC(=O)c4ccc([N+](=O)[O-])o4)ccc3o2)cc1	2.33%
N#Cc1ccc(N(CCOC(=O)c2ccccc2)Cc2ccccc2C(F)(F)F)cc1C(F)(F)F	1.18%
CC1(C)N=C(NC(=O)c2ccc([N+](=O)[O-])cc2)N=C(N)N1OCc1ccc2ccccc2c1	4.18%
Cc1cccc2nc(-c3cccc(-c4cccc(CN5CCN(c6ccncc6)CC5)c4)c3)[nH]c12	0.76%
O=S(=O)(NCCN1CCCC1)c1ccc(-c2cccc(CNCc3ccc(F)cc3)c2)cc1F	5.71%

SMILES	inhibition
CC(C)CCN1CCC(Oc2ccc(NC(=O)c3ccccc3)cc2Cl)CC1	3.09%
CCOC(=O)c1nc(-c2cccnc2)[nH]c1NC(=S)NCc1ccccc1	0.92%
O=C(c1ccc(OCCn2ccnc2)cc1)N1CCC(c2ccc(Br)cc2)C1 (stereo not given)	3.01%
O=S(=O)(c1ccc(OC(F)(F)F)cc1)C1CC2CCC(C1)N2S(=O)(=O)c1ccc(Cl)c(C(F)(F)F)c1 (stereo not given)	12.9%
N#Cc1ccc2c(c1)CN(CC[C@H]1CC[C@H](NC(=O)/C=C/c3c[nH]c4ccccc34)CC1)CC2	6.9% and 1.06%
CS(=O)(=O)c1ccc(CCNCc2ccc(-c3ccc(CN(C(=O)c4ccco4)C4CCN(Cc5ccccc5)CC4)cc3)nc2)cc1	0.67%
C[C@H](NC(=O)c1c(OC2CN(C(c3ccccc3)c3ccccc3)C2)c(-c2ccccc2)nc2ccccc12)C1CCCCC1	0.08%
CCCN(CCC)CCCNc1ccc(C(=O)Nc2ccc(OCC)cc2)cc1[N+](=O)[O-]	19.4%
NCC(NC(=O)c1ccc(-c2c[nH]c3ncccc23)s1)c1ccccc1 (stereo not given)	56.6%
FC(F)(F)c1ccc2[nH]c(-c3ccc(-c4cccc(CNCCc5cccnc5)c4)s3)nc2c1	2.04%
CCC(C)CN1CCCN(c2ccc(NC(=O)c3cccs3)cc2)CC1 (stereo not given)	-0.95%
FC(F)(F)c1cccc(CNC2CCN(CC3CCCCC3)CC2)c1	4.53%
CCCCCN1CCCN(Cc2cccc(NC(=O)c3ccc(Cl)c(Cl)c3)c2)CC1	0.02%
CCOc1ccc(NC(C)=O)c(O)c1	5.38%
CC(C)Cc1nc(N)nc(N)c1-c1ccc(Cl)cc1	5.64%
COc1ccc(N2CCN(CCCCNC(=O)c3ccc(NC(=O)c4ccc(OC(F)(F)F)cc4)cc3)CC2)c(OC)c1	5.69%
Cc1cccc2nc(-c3ccc(-c4cccc(NC(=O)Nc5ccsc5)c4)s3)[nH]c12	2.82%
Cc1ccc(CN2CCCN(Cc3cccc(NC(=O)c4ccc(Cl)c(Cl)c4)c3)CC2)cc1	-2.91%
Cc1cc(N2CCOCC2)nc2ccc(NC(=O)c3ccc(Cl)c([N+](=O)[O-])c3)cc12	3.08%
CCN(CC)CCCNc1nccc(N2CCc3ncnc(Nc4ccc(OCc5cccc(F)c5)c(Cl)c4)c3C2)n1	9.1%
